Records with an inconclusive call do not appear. Active and inactive are the calls of the source. Calls come from the whole dose curve; as a rule, active = well fitted curve in the direction sought with a large enough effect; inconclusive = small, poorly fitted or top-dose-only effect, or another doubt; inactive = no such curve, though single readings can be large; an effect the other way counts as inactive or inconclusive.
Experiments:
[1] = Quantitative High-Throughput drug screen in 47 multiple myeloma cell lines against the NCATS MIPE library collection: KMS21BM_JCRB cell viability assay (AID 1918974); conditions: ATP luminescence, 48 h; viability: at 45.8 µM unless noted
Method in brief: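 Primary qHTS used for cherry-picking: cells at 500/well, library compounds for 48 h (37C, 5% CO2), luminescent ATP assay.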

[2] = Quantitative High-Throughput drug screen in 47 multiple myeloma cell lines against the NCATS MIPE library collection: KMS26_JCRB cell viability assay (AID 1918975); note: nearly all actives have a fitted effect of over 45% in size
Method in brief: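 CellTiter-Glo luminescence (ATP) after 48 h compound exposure, 37C/5% CO2; 500 cells/well; MIPE 4.0 approved/investigational drugs pinned in; DMSO = 100%, media only = 0% viability.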

[3] = Quantitative High-Throughput drug screen in 47 multiple myeloma cell lines against the NCATS MIPE library collection: MMM1_PLB cell viability assay (AID 1918976); note: nearly all actives have a fitted effect of over 35% in size
Method in brief: (§1)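 500 cells/well; MIPE 4.0 drugs pin-transferred; 48 h, 37C, 5% CO2. CellTiter-Glo, 5 min RT, luminescence. Controls: DMSO 100%, media 0%.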

[4] = Quantitative High-Throughput drug screen in 47 multiple myeloma cell lines against the NCATS MIPE library collection: MOLP8_DSMZ cell viability assay (AID 1918977); note: nearly all actives have a fitted effect of over 45% in size
Method in brief: as §1

[5] = Quantitative High-Throughput drug screen in 47 multiple myeloma cell lines against the NCATS MIPE library collection: NCIH929_DSMZ cell viability assay (AID 1918978); note: nearly all actives have a fitted effect of over 35% in size
Method in brief: as §1

[6] = Quantitative High-Throughput drug screen in 47 multiple myeloma cell lines against the NCATS MIPE library collection: OCIMY1_PLB cell viability assay (AID 1918979); note: nearly all actives have a fitted effect of over 35% in size
Method in brief: as §1

[7] = Quantitative High-Throughput drug screen in 47 multiple myeloma cell lines against the NCATS MIPE library collection: MM1S_ATCC cell viability assay (AID 1918980); note: nearly all actives have a fitted effect of over 45% in size
Method in brief: as §1

[8] = Quantitative High-Throughput drug screen in 47 multiple myeloma cell lines against the NCATS MIPE library collection: MM1R_ATCC cell viability assay (AID 1918981); note: nearly all actives have a fitted effect of over 35% in size
Method in brief: as §1

[9] = Quantitative High-Throughput drug screen in 47 multiple myeloma cell lines against the NCATS MIPE library collection: KMS28PE_JCRB cell viability assay (AID 1918983); note: nearly all actives have a fitted effect of over 35% in size
Method in brief: as §1

[10] = Quantitative High-Throughput drug screen in 47 multiple myeloma cell lines against the NCATS MIPE library collection: L363_DSMZ cell viability assay (AID 1918984); note: nearly all actives have a fitted effect of over 40% in size
Method in brief: as §1

[11] = Quantitative High-Throughput drug screen in 47 multiple myeloma cell lines against the NCATS MIPE library collection: OCIMY7_PLB cell viability assay (AID 1918987); note: nearly all actives have a fitted effect of over 65% in size
Method in brief: as §1

[12] = Quantitative High-Throughput drug screen in 47 multiple myeloma cell lines against the NCATS MIPE library collection: OCIMY5_PLB cell viability assay (AID 1918988); note: nearly all actives have a fitted effect of over 65% in size
Method in brief: as §1

[13] = Quantitative High-Throughput drug screen in 47 multiple myeloma cell lines against the NCATS MIPE library collection: OPM1_PLB cell viability assay (AID 1918989); note: nearly all actives have a fitted effect of over 40% in size
Method in brief: as §1

[14] = Quantitative High-Throughput drug screen in 47 multiple myeloma cell lines against the NCATS MIPE library collection: SKMM1_PLB cell viability assay (AID 1919863); conditions: SKMM1 myeloma viability, CellTiter-Glo ATP, 48 h; viability: active compounds read low; note: nearly all actives have a fitted effect of over 35% in size
Method in brief: as §1

[15] = Quantitative High-Throughput drug screen in 47 multiple myeloma cell lines against the NCATS MIPE library collection: U266_ATCC cell viability assay (AID 1919864); note: nearly all actives have a fitted effect of over 35% in size
Method in brief: as §1

[16] = Quantitative High-Throughput drug screen in 47 multiple myeloma cell lines against the NCATS MIPE library collection: XG6_PLB cell viability assay (AID 1919865); note: nearly all actives have a fitted effect of over 40% in size
Method in brief: as §1

[17] = Quantitative High-Throughput drug screen in 47 multiple myeloma cell lines against the NCATS MIPE library collection: XG1_PLB cell viability assay (AID 1919866); note: nearly all actives have a fitted effect of over 35% in size
Method in brief: as §1

[18] = Quantitative High-Throughput drug screen in 47 multiple myeloma cell lines against the NCATS MIPE library collection: VP6_DJ cell viability assay (AID 1919867); note: nearly all actives have a fitted effect of over 40% in size
Method in brief: as §1

[19] = Quantitative High-Throughput drug screen in 47 multiple myeloma cell lines against the NCATS MIPE library collection: LP1_DSMZ cell viability assay (AID 1918982); note: nearly all actives have a fitted effect of over 35% in size
Method in brief: as §1

[20] = Quantitative High-Throughput drug screen in 47 multiple myeloma cell lines against the NCATS MIPE library collection: KMS34_JCRB cell viability assay (AID 1918985); note: nearly all actives have a fitted effect of over 40% in size
Method in brief: as §1

Measured: Potency
Potency is the fitted concentration of half-maximal effect.

C=C1C(=CC=C2CCC[C@]3(C)[C@@H]([C@H](C)C=C[C@H](C)C(C)C)CC[C@@H]23)C[C@@H](O)C[C@@H]1O
active: [1] 52.6 nM | [2] 2350 nM | [3] 5900 nM | [4] 7430 nM | [5] 935 nM | [6] 18700 nM | [7] 83.3 nM | [8] 1660 nM | [9] 13200 nM | [10] 264 nM | [11] 11800 nM | [12] 526 nM | [13] 1660 nM | [14] 14800 nM | [15] 1050 nM | [16] 1870 nM | [17] 1320 nM | [18] 132 nM

CNC(=O)c1cc(Oc2ccc(NC(=O)Nc3cc(C(C)(C)C)nn3-c3ccc4ncccc4c3)c(F)c2)ccn1
active: [1] 4180 nM | [2] 9350 nM | [3] 14800 nM | [4] 4180 nM | [5] 4690 nM | [6] 16600 nM | [7] 11800 nM | [8] 7430 nM | [19] 10500 nM | [9] 9350 nM | [10] 18700 nM | [11] 6620 nM | [12] 6620 nM | [13] 5260 nM | [14] 14800 nM | [15] 13200 nM | [16] 7430 nM | [18] 4690 nM

COC(=O)Nc1nc2ccc(C(=O)c3ccc(F)cc3)cc2[nH]1
active: [1] 296 nM | [2] 5260 nM | [3] 11800 nM | [4] 418 nM | [5] 743 nM | [6] 662 nM | [8] 833 nM | [19] 935 nM | [9] 1660 nM | [20] 935 nM | [11] 296 nM | [12] 469 nM | [13] 590 nM | [14] 469 nM | [16] 469 nM | [17] 332 nM | [18] 935 nM

C[C@@H](Oc1cc(-c2cnn(C3CCNCC3)c2)cnc1N)c1c(Cl)ccc(F)c1Cl
active: [1] 8330 nM | [2] 14800 nM | [3] 9350 nM | [4] 13200 nM | [5] 3320 nM | [6] 20900 nM | [7] 18700 nM | [8] 14800 nM | [19] 14800 nM | [9] 11800 nM | [10] 4690 nM | [20] 11800 nM | [11] 3320 nM | [12] 5260 nM | [13] 5900 nM | [14] 7430 nM | [15] 14800 nM | [16] 2350 nM | [17] 4690 nM | [18] 4180 nM

Nc1cc(C(F)(F)F)c(-c2cc(N3CCOCC3)nc(N3CCOCC3)n2)cn1
active: [1] 418 nM | [2] 2090 nM | [3] 526 nM | [4] 1050 nM | [5] 209 nM | [6] 469 nM | [7] 235 nM | [8] 1180 nM | [9] 935 nM | [10] 209 nM | [11] 590 nM | [12] 187 nM | [13] 1050 nM | [14] 662 nM | [15] 4690 nM | [16] 662 nM | [17] 469 nM | [18] 743 nM

Cc1ccc(C(=O)Nc2ccc(CN3CCN(C)CC3)c(C(F)(F)F)c2)cc1C#Cc1cnc2cccnn12
active: [1] 662 nM | [2] 6620 nM | [3] 7430 nM | [4] 833 nM | [5] 935 nM | [6] 14800 nM | [7] 4690 nM | [8] 3320 nM | [19] 5900 nM | [9] 5900 nM | [10] 833 nM | [20] 3320 nM | [11] 264 nM | [12] 1480 nM | [13] 590 nM | [14] 5900 nM | [16] 662 nM | [18] 1320 nM

OCCCNc1cc(-c2ccnc(Nc3cccc(Cl)c3)n2)ccn1
active: [1] 37.2 nM | [2] 132 nM | [3] 166 nM | [5] 29.6 nM | [6] 235 nM | [7] 118 nM | [8] 93.5 nM | [19] 105 nM | [9] 148 nM | [10] 33.2 nM | [20] 132 nM | [11] 46.9 nM | [12] 105 nM | [13] 46.9 nM | [14] 148 nM | [15] 148 nM | [16] 33.2 nM | [17] 41.8 nM | [18] 23.5 nM

O=C(Nc1cc(C(F)(F)F)cc(C(F)(F)F)c1)c1cc(Cl)ccc1O
active: [1] 526 nM | [2] 1180 nM | [3] 296 nM | [5] 1480 nM | [6] 3320 nM | [7] 590 nM | [8] 1050 nM | [19] 469 nM | [9] 1660 nM | [10] 833 nM | [20] 1480 nM | [11] 1870 nM | [12] 2350 nM | [13] 833 nM | [14] 833 nM | [15] 1480 nM | [16] 935 nM | [17] 935 nM | [18] 526 nM

Reference: PubChem BioAssay (NCATS)
